Results: the supplement of paper PMC11732987, “Enantioselective OTUD7B fragment discovery through chemoproteomics screening and high-throughput optimisation” (Communications Chemistry, 2025)

Assays:
Assay in all cases: log2 ratio of Biotin-Ahx-Ub-VS probe labelling (fragment/DMSO); higher = less target engagement (more negative = stronger competition), active = hit call of the paper (q ≤ 0.05, log2 ratio ≤ -1)
Details in all cases: compound concentration: 200 uM; treatment time: 3 h
USP42 = biological target: T1, USP42 (UniProt Q9H9J4)
T1 sequence (whole entry): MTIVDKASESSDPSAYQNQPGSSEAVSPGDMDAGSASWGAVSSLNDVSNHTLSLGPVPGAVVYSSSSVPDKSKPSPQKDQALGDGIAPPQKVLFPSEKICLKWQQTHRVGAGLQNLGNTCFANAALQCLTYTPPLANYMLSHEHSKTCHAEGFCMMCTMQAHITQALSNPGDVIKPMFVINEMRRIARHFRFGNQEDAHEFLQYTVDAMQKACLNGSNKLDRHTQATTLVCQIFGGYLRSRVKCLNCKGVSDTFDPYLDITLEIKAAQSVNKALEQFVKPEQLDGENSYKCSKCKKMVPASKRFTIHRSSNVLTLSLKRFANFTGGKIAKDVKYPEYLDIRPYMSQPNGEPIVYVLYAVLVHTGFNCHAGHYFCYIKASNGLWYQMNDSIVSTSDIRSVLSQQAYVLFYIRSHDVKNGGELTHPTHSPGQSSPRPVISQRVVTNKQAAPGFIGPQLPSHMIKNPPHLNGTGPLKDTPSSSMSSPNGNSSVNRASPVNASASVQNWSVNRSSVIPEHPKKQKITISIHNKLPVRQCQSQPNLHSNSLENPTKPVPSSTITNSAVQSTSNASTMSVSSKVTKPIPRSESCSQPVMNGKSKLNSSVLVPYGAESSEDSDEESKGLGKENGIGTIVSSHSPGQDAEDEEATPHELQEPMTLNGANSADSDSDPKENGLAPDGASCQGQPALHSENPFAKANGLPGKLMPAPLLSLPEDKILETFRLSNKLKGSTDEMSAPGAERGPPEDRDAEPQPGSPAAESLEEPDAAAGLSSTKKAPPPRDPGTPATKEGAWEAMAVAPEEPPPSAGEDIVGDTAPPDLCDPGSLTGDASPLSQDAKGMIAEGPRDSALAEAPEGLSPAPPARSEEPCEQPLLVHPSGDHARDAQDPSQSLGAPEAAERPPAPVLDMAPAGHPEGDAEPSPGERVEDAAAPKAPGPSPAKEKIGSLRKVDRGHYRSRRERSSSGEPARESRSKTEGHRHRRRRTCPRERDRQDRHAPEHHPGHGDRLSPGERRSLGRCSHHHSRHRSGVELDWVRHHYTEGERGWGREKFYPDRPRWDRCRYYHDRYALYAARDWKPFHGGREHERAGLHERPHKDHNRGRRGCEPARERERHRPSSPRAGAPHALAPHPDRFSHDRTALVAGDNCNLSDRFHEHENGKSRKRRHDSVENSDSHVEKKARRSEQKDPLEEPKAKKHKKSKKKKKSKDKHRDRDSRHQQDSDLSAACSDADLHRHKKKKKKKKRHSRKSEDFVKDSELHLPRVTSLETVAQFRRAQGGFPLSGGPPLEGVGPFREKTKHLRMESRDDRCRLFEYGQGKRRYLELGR
Summary of the method: (§1)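 In triplicate, 495 µg of HEK293T lysate per sample was incubated with fragment at 200 µM or vehicle for 3 h. Biotin-Ahx-Ub-VS was then added to 0.5 µM final for 1 h, and labelled DUBs were captured with NeutrAvidin, digested with LysC and trypsin, and measured by diaPASEF LC-MS/MS. Data are average log2 fragment/vehicle ratios by unpaired t-test from global-median-normalised Spectronaut label-free quantities, restricted to proteins with ≥2 unique peptides.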

USP46 = USP46 (UniProt P62068)
USP46, sequence (P62068 whole entry): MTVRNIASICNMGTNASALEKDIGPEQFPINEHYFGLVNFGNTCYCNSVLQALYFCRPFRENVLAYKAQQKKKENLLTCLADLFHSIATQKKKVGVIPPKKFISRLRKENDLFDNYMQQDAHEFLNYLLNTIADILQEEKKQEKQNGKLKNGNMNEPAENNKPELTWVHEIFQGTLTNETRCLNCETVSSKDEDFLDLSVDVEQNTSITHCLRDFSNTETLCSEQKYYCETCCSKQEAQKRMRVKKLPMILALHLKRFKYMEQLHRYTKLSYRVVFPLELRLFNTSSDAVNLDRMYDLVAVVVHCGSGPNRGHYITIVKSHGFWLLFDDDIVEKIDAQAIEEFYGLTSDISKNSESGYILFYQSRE
Summary of the method: as §1

USP47 = biological target: T2, USP47 (UniProt Q96K76)
T2 sequence (whole entry): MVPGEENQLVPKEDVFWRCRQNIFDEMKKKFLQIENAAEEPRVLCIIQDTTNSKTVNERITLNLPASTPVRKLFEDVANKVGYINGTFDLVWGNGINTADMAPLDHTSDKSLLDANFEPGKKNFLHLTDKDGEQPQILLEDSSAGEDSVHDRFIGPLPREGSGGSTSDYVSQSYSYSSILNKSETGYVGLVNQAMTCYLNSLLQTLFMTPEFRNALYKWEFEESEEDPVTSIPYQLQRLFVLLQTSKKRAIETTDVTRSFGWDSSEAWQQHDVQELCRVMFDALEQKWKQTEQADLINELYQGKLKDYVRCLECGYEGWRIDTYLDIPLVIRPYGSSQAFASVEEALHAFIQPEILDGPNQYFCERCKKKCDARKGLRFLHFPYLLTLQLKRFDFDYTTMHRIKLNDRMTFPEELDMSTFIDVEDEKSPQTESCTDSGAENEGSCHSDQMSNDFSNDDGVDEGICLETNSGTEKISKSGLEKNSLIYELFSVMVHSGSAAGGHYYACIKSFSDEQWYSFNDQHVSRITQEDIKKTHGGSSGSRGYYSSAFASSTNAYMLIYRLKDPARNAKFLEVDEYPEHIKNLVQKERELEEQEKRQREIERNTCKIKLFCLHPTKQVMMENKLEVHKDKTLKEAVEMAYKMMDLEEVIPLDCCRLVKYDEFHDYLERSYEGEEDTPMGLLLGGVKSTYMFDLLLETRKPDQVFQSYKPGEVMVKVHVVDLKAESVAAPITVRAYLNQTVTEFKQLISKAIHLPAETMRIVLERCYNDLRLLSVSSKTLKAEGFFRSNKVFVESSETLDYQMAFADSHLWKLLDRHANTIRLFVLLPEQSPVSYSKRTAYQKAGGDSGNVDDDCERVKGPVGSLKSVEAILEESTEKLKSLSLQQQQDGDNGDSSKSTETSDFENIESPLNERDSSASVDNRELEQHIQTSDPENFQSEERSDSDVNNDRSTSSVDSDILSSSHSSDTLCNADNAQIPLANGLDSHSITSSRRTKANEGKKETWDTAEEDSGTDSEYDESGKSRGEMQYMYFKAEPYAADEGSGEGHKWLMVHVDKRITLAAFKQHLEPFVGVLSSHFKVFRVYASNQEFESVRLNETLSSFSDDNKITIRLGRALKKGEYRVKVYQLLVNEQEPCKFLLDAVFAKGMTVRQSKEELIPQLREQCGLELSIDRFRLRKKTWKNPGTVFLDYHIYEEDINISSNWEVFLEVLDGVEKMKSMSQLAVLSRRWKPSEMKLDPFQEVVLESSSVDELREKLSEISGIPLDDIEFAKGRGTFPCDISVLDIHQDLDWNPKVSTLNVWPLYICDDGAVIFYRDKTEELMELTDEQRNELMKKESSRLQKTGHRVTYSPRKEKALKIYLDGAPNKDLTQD
Summary of the method: as §1

USP48 = biological target: T3, USP48 (UniProt Q86UV5)
T3 sequence (whole entry): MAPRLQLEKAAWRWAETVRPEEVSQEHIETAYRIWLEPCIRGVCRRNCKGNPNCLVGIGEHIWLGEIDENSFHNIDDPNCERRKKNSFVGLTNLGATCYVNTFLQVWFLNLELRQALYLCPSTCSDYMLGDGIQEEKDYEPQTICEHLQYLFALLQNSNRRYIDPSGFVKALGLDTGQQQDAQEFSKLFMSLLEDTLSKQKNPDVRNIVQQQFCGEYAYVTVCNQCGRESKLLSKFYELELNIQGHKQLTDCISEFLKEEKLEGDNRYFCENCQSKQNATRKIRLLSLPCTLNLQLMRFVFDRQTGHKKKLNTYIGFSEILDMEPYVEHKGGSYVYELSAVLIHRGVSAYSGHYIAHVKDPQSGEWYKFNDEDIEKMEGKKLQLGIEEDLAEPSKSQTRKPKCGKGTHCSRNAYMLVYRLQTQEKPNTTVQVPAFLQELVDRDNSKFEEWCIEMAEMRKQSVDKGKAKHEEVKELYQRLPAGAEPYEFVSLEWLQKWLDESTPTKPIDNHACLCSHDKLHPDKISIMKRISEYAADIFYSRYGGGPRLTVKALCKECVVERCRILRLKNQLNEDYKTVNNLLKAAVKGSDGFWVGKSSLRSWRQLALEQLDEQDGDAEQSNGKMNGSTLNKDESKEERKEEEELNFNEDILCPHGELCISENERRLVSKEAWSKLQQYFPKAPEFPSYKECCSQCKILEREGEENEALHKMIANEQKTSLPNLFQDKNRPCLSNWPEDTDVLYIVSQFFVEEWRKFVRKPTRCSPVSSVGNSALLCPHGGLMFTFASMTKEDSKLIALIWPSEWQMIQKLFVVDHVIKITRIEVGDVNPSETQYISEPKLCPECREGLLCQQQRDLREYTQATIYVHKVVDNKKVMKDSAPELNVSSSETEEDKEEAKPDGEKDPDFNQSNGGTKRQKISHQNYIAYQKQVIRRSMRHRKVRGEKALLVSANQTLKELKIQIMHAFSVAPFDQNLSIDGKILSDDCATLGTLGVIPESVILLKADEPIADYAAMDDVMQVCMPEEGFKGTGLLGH
Summary of the method: as §1

USP5 = biological target: T4, USP5 (UniProt P45974)
T4 sequence (whole entry): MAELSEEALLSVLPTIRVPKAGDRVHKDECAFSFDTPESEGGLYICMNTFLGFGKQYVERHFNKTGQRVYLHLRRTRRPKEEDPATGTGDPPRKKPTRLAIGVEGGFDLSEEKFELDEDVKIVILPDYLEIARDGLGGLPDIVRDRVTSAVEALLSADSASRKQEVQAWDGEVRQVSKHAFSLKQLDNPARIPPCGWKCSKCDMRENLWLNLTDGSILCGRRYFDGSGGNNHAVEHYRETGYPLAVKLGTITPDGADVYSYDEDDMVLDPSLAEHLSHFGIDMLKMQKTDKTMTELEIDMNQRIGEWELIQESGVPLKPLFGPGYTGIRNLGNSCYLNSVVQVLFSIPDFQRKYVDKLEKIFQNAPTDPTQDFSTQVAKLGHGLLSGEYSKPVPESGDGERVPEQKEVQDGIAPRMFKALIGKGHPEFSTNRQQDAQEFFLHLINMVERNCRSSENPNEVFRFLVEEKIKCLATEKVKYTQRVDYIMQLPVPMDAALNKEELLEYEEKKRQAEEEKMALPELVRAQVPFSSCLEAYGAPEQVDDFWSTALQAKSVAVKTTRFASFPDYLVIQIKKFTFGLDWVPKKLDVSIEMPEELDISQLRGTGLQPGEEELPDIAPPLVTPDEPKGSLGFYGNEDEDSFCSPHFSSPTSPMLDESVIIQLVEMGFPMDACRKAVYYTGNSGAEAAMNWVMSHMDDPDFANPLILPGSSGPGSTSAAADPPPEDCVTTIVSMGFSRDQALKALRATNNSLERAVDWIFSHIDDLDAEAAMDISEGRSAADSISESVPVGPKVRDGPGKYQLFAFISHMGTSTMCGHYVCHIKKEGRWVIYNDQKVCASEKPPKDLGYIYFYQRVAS
Summary of the method: as §1

USP54 = USP54 (UniProt Q70EL1)
USP54, sequence (Q70EL1 whole entry): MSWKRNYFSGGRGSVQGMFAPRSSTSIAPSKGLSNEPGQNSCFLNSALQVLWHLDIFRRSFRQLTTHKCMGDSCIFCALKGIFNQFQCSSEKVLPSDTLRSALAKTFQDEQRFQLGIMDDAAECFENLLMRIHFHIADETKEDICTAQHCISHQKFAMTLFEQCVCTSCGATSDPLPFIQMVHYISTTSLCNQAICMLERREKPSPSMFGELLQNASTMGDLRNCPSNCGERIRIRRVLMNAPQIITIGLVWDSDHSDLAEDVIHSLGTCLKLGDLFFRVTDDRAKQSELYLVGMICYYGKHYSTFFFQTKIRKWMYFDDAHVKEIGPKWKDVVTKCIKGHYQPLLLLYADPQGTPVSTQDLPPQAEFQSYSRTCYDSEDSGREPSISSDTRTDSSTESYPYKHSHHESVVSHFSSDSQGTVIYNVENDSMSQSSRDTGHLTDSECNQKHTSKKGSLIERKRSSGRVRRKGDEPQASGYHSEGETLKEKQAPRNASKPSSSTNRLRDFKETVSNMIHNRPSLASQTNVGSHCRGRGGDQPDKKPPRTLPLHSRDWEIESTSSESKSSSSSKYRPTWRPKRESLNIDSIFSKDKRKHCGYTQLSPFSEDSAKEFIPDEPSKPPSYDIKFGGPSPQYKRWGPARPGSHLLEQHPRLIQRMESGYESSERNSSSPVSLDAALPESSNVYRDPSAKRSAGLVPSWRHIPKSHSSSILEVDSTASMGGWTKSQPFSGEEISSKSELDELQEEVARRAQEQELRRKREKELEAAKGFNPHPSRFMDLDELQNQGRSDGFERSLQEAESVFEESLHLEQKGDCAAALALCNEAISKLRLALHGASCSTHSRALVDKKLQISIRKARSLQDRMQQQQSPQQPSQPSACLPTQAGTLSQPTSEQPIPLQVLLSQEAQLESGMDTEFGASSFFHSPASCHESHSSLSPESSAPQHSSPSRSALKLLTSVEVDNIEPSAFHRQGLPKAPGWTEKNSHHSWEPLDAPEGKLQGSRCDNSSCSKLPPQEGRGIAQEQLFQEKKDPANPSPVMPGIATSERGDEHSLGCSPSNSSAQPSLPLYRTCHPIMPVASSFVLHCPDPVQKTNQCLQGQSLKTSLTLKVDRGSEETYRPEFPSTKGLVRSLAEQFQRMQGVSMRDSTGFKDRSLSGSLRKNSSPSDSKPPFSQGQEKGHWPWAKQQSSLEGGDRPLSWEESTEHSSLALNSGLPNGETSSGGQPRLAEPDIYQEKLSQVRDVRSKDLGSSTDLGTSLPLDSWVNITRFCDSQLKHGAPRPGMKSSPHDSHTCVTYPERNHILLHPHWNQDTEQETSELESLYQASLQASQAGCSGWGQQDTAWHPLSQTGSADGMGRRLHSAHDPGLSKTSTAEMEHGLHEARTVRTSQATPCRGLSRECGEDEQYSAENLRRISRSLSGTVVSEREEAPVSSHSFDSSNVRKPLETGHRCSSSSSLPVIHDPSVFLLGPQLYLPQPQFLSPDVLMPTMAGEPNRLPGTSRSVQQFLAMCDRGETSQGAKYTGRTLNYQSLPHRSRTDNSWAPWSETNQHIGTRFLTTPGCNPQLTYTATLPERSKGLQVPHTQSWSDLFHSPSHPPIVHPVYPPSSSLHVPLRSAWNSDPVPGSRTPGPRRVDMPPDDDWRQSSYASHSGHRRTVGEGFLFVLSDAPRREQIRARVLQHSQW
Summary of the method: as §1

USP7 = USP7 (UniProt Q93009)
USP7, sequence (Q93009 whole entry, looked up): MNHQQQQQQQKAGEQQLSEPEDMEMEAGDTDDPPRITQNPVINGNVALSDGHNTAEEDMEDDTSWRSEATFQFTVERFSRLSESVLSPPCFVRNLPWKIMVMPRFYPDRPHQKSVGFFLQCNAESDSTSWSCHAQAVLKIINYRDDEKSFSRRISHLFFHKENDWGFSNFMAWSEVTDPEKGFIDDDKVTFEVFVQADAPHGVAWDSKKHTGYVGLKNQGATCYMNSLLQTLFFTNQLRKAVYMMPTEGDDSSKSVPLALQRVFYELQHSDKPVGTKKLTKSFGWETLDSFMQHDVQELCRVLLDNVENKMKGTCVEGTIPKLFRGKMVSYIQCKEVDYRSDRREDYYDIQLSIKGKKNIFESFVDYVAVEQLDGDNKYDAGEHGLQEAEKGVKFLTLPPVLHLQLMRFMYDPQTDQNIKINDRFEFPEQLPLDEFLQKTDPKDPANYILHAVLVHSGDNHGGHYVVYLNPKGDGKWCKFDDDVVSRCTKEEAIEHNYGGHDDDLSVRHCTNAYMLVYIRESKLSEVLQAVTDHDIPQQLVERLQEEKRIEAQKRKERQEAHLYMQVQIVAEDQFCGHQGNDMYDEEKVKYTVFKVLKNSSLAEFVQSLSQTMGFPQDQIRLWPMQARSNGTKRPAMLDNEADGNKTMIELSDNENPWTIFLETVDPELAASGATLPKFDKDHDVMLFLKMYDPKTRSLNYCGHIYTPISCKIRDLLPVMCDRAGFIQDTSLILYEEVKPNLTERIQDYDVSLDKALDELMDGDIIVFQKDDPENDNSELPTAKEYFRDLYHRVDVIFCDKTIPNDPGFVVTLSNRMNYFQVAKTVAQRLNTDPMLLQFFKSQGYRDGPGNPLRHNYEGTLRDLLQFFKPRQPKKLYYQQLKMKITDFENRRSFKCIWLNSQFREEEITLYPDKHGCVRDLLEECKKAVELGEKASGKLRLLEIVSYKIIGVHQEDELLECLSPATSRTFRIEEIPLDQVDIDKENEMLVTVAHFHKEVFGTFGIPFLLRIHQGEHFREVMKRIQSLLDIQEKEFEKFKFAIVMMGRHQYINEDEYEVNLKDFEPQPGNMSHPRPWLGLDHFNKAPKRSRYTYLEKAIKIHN
Summary of the method: as §1

USP8 = biological target: T5, USP8 (UniProt P40818)
T5 sequence (whole entry): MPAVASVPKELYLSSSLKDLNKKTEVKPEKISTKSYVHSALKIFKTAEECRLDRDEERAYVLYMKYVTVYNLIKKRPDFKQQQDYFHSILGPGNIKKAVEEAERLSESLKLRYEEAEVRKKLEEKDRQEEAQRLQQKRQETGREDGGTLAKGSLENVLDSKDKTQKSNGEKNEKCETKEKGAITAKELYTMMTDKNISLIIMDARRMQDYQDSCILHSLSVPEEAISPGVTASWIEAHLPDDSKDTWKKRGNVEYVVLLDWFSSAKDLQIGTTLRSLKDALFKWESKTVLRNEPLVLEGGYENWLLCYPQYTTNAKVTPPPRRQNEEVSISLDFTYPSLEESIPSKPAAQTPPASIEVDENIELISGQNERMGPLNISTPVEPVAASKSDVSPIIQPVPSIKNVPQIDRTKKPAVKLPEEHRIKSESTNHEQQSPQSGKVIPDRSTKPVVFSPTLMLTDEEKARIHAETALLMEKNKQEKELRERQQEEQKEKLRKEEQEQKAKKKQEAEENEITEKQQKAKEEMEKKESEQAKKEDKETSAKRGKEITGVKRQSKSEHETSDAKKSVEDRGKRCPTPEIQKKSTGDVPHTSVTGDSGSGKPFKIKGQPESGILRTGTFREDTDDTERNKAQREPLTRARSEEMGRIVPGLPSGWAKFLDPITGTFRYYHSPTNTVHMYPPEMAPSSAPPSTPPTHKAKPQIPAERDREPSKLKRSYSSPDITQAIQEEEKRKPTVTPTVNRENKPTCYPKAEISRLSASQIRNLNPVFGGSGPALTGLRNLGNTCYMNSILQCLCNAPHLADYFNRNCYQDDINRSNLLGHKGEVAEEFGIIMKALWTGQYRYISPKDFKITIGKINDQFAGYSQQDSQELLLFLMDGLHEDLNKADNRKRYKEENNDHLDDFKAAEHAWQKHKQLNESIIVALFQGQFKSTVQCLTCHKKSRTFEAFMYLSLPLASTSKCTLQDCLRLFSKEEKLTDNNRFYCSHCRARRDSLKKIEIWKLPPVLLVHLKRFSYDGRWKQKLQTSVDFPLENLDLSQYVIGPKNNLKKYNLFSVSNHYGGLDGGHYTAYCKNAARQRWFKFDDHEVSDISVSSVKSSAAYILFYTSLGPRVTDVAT
Summary of the method: as §1

Measured: log2 ratio of Biotin-Ahx-Ub-VS probe labelling

COc1ccccc1C(C)NC(=O)CCl (stereo not drawn)
inactive: USP42 -0.0523 | USP46 -0.0541 | USP47 -0.334 | USP48 -0.321 | USP5 -0.208 | USP54 0.256 | USP7 -0.235 | USP8 -0.576
